# Structures can show the parent of a compound that is named as a salt. ± gives the standard deviation of the averaged measurements. The full ranking holds about 2,000 compounds; the median of “relative cell viability vs DMSO, compound alone” is about 1.1, and the lowest 2% start at about 0.29. The entries come from a sample that favours the lowest values as a whole.
# Tested on: TE10
# Test: relative cell viability vs DMSO, compound alone (fraction); TE10 is an esophageal squamous carcinoma line; higher = less cytotoxic
# Settings: 2 µM; 48 h
# Method: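 TE10 ESCC cells (1,000/well, 384-well plates) were treated with Selleck bioactive library compounds at 2 uM alone for 48 h. Viability was read by CellTiter-Glo and expressed relative to DMSO wells. Two technical replicates (A, B).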
row,SMILES,relative cell viability
1,COc1ccc(C[C@H](NC(=O)[C@H](C)NC(=O)CN2CCOCC2)C(=O)N[C@@H](Cc2ccccc2)C(=O)[C@@]2(C)CO2)cc1,0.0804 ± 0.0014
2,C[C@H](N[C@@H](CCc1ccccc1)C(=O)O)C(=O)N1CCC[C@H]1C(=O)O [Enalaprilat Dihydrate],1.12 ± 0.029
3,COC(=O)[C@H](Cc1ccccc1)NC(=O)[C@@H](N)CC(=O)O [Aspartame],1.06 ± 0.036
4,CC(=O)NC(Cc1ccc(O)cc1)C(=O)NC(CCCN=C(N)N)C(=O)NC(Cc1ccccc1)C(N)=O (stereo not given),0.828 ± 0.052
5,CC(C)c1nc(CN(C)C(=O)N[C@@H](CCN2CCOCC2)C(=O)N[C@H](CC[C@H](Cc2ccccc2)NC(=O)OCc2cncs2)Cc2ccccc2)cs1 [Cobicistat (GS-9350)],1.11 ± 0.05
6,CC(C)C[C@H](NC(=O)[C@H](CCc1ccccc1)NC(=O)CN1CCOCC1)C(=O)N[C@@H](Cc1ccccc1)C(=O)N[C@@H](CC(C)C)C(=O)[C@@]1(C)CO1 [Carfilzomib (PR-171)],0.0894 ± 0.0027
7,CC(C)CC(CC(=O)NO)C(=O)N[C@@H](Cc1ccc2ccccc2c1)C(=O)N[C@@H](C)C(=O)NCCN (stereo not given in full),1.04 ± 0.077
8,COC[C@H](NC(=O)c1cnc(C)s1)C(=O)N[C@@H](COC)C(=O)N[C@@H](Cc1ccccc1)C(=O)[C@@]1(C)CO1 [Oprozomib (ONX 0912)],0.0586 ± 0.0043
9,O=C(Cc1ccc(-c2ccc(OCCN3CCOCC3)cc2)cn1)NCc1ccccc1,0.816 ± 0.05
10,O=C(NCC1(c2nc(-c3ccccc3)cs2)CCOCC1)c1cccc(-c2noc(C(F)(F)F)n2)c1,0.8055 ± 0.0031
11,C/C(=N\NC(=O)c1cccc(S(=O)(=O)N2CCOCC2)c1)c1cc(Cl)ccc1O,0.87899 ± 0.00067
12,CC1(COc2ccc3c(c2)ncn3-c2ccc3cccc(N4CCC(N)CC4)c3n2)COC1,1.1 ± 0.033
13,O=C(NCc1ccc(Oc2ccccc2)cc1)c1nc(-c2cc(Br)c(O)c(Br)c2)no1,1.17 ± 0.012
14,CNC(=C[N+](=O)[O-])NCCSCc1csc(CN(C)C)n1 [Nizatidine],1.08 ± 0.056
15,CC(=O)N[C@H]1[C@H]([C@H](O)[C@H](O)CO)OC(C(=O)O)=C[C@@H]1NC(=N)N [Zanamivir],1.13 ± 0.049
16,CO/N=C(\C(=O)N[C@@H]1C(=O)N2C(C(=O)OCOC(=O)C(C)(C)C)=C(/C=C\c3scnc3C)CS[C@H]12)c1csc(N)n1 [Cefditoren Pivoxil],0.991 ± 0.099
17,C[C@]12C=CC(=O)C=C1CC[C@H]1[C@@H]3C[C@@H](O)[C@](O)(C(=O)CO)[C@@]3(C)C[C@H](O)[C@@]12F [Triamcinolone],0.9665 ± 0.0039
18,OC[C@@H](O)[C@@H](O)[C@@H](O)CO [Ribitol],1.126 ± 0.0056

row,SMILES,relative cell viability
1,CC1=CC(=O)c2ccccc2C1=O [Menadione],0.981 ± 0.01
2,CC(C)(C)C(=O)Nc1ccc2c(c1)C(=O)C(=O)c1ccccc1-2,0.0653 ± 0.0041
3,CC(=O)Nc1ccccc1 [Acetanilide],0.976 ± 0.25
4,O=C(Nc1cccc(C(F)(F)F)c1)Nc1cc(S(=O)(=O)NC2CC2)ccc1-c1ccsc1,0.982 ± 0.031
5,Cn1c2ccccc2c2c3c(c4c5ccccc5n(CCC#N)c4c21)CNC3=O,1 ± 0.081
6,CN1CCc2nc(C(=O)N[C@@H]3C[C@@H](C(=O)N(C)C)CC[C@@H]3NC(=O)C(=O)Nc3ccc(Cl)cn3)sc2C1 [Edoxaban],1.09 ± 0.014
7,NC(=O)C1CCCc2c1[nH]c1ccc(Cl)cc21 (stereo not given) [EX 527 (Selisistat)],0.983 ± 0.2
8,CCOC(=O)c1ccc(NC(=O)O[C@H]2[C@H](OC(=O)Nc3ccc4c(c3)OCO4)[C@@H](OC(=O)Nc3ccc4c(c3)OCO4)[C@@H](OC)O[C@@H]2CO)cc1,1.16 ± 0.047
9,Cn1cc(-c2ccc3ncc(Cc4ccc5ncccc5c4)n3n2)cn1,1.13 ± 0.055
10,COc1ccc(C[C@H](N)C(=O)N[C@H]2[C@@H](O)[C@H](n3cnc4c(N(C)C)ncnc43)O[C@@H]2CO)cc1 [Puromycin 2HCl],0.133 ± 0.042
11,CNc1ncnc2c1ncn2[C@@H]1O[C@H](CO)[C@@H](O)[C@H]1O [N6-methyladenosine (m6A)],0.9679 ± 0.0062
12,COc1nc(N)nc2c1ncn2[C@@H]1O[C@H](CO)[C@@H](O)[C@@H]1O [Nelarabine],1.11 ± 0.05
13,CN(C)Cc1cccc(N=C(c2ccccc2)c2c(O)[nH]c3cc(C(=O)N(C)C)ccc23)c1,0.903 ± 0.035
14,COc1cc2c(NC3CCN(CC4CCCCC4)CC3)nc(N3CCCN(C(C)C)CC3)nc2cc1OCCCN1CCCCC1,1 ± 0.13
15,O=C(O)CCCC[C@@H]1SC[C@@H]2NC(=O)N[C@@H]21 [Biotin (Vitamin B7)],0.999 ± 0.036
16,CN[C@@H]1[C@H](O)[C@H](NC)[C@H]2O[C@@]3(O)C(=O)C[C@@H](C)O[C@H]3O[C@@H]2[C@H]1O [Spectinomycin HCl],1.03 ± 0.12
17,CN(C)c1cc(NC(=O)CNC(C)(C)C)c(O)c2c1CC1CC3C(N(C)C)C(=O)C(C(N)=O)=C(O)C3(O)C(=O)C1=C2O (stereo not given) [Tigecycline],1.111 ± 0.0089
